PubChem BioAssay (NCI)
The panel holds about 79,000 compounds, 15% with a hit somewhere; the sample as a whole holds those more often. Activity calls are given as the source filed them. No stated cut-off is given here; in the data, active means growth inhibition above about 70%; inactive means the rest.

Experiments:
[1] = NCI Yeast Anticancer Drug Screen. Data for the wt1 strain (AID 149);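 further: 0% = growth of vehicle-treated wt1 cultures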; conditions: S. cerevisiae wt1 strain (SPY 50644) growth inhibition, stronger effect = higher value
Procedure, shortened: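 Using yeast strain wt1, compound-induced growth inhibition was determined against vehicle-treated cultures.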

[2] = NCI Yeast Anticancer Drug Screen. Data for the rad50EPP+ strain (AID 151);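 further: 0% = growth of vehicle-treated control cultures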; conditions: S. cerevisiae rad50 mutant strain, stronger effect = higher value
Procedure, shortened: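 Exposing the rad50EPP+ strain to each compound, growth was compared with vehicle-only cultures to give inhibition.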

[3] = NCI Yeast Anticancer Drug Screen. Data for the mgt1 strain (AID 153); conditions: S. cerevisiae mgt1 mutant growth inhibition, stronger effect = higher value
Procedure, shortened: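 Genetically defined yeast (mgt1) treated with compound; inhibition of growth expressed against vehicle-treated controls.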

[4] = NCI Yeast Anticancer Drug Screen. Data for the rad50 strain (AID 155);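 further: 0% = growth of vehicle-only cultures of the same strain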; conditions: S. cerevisiae rad50 strain growth inhibition, stronger effect = higher value
Procedure, shortened: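 Relative growth inhibition (compound vs vehicle) was measured in yeast with a defined repair-gene alteration.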

[5] = NCI Yeast Anticancer Drug Screen. Data for the mec2-1 strain (AID 157); conditions: S. cerevisiae mec2-1 strain, stronger effect = higher value
Procedure, shortened: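 Readout is yeast growth inhibition, normalised to vehicle-treated controls, in the mec2-1 strain exposed to compound.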

[6] = NCI Yeast Anticancer Drug Screen. Data for the rad14 strain (AID 159);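 further: 0% = growth of vehicle-treated control cultures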; conditions: S. cerevisiae rad14 strain growth inhibition, stronger effect = higher value
Procedure, shortened: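 Screen for anticancer potential: a yeast strain altered in DNA damage repair is grown with compound, and reduced growth is quantified against vehicle controls.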

[7] = NCI Yeast Anticancer Drug Screen. Data for the sgs1 mgt1 strain (AID 161);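 further: 0% = growth of cultures given vehicle only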; conditions: S. cerevisiae sgs1 mgt1 strain, stronger effect = higher value
Procedure, shortened: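 Compounds are added to genetically altered yeast, and growth is compared with cultures given vehicle alone to give percent inhibition.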

[8] = NCI Yeast Anticancer Drug Screen. Data for the CLN2oe strain (AID 163);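 further: 0% = growth of vehicle-only control cultures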; conditions: S. cerevisiae CLN2oe strain, stronger effect = higher value
Procedure, shortened: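 Values reflect how much compound exposure reduced yeast growth, referenced to vehicle-exposed cells. Assay organism is a strain with a defined genetic change affecting cell-cycle control.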

[9] = NCI Yeast Anticancer Drug Screen. Data for the cln2 rad14 strain (AID 165);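 further: 0% = growth equal to vehicle treated cultures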; conditions: S. cerevisiae cln2 rad14 strain, stronger effect = higher value
Procedure, shortened: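 Relative to vehicle controls, growth inhibition of compound-treated cln2 rad14 yeast was recorded.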

[10] = NCI Yeast Anticancer Drug Screen. Data for the bub3 strain (AID 167); conditions: S. cerevisiae bub3 mutant strain, stronger effect = higher value
Procedure, shortened: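 Screening used yeast with an engineered genetic alteration affecting cell cycle control. Compound-exposed cultures were compared with vehicle cultures, and reduced growth was taken as inhibition.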

[11] = NCI Yeast Anticancer Drug Screen. Data for the wt2 strain (AID 169);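 further: 0% = growth of vehicle-treated yeast cultures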; conditions: S. cerevisiae wt2 strain growth inhibition, stronger effect = higher value
Procedure, shortened: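 Values express reduction in yeast growth under compound treatment, referenced to vehicle-treated cells.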

[12] = NCI Yeast Anticancer Drug Screen. Data for the mlh1 strain (AID 171);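 further: 0% = growth of vehicle-treated control cultures of the same strain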; conditions: S. cerevisiae mlh1 strain growth inhibition, stronger effect = higher value
Procedure, shortened: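 Steps: expose the defined-mutant yeast strain to compound; expose a parallel culture to vehicle; measure growth; express compound effect as inhibition relative to the vehicle culture.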

[13] = NCI Yeast Anticancer Drug Screen. Data for the sgs1 strain (AID 173);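 further: 0% = growth of vehicle-only control cultures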; conditions: S. cerevisiae sgs1 mutant, stronger effect = higher value
Procedure, shortened: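 Treat defined-mutant yeast with compound; measure growth; calculate inhibition relative to vehicle-treated cells.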

[14] = NCI Yeast Anticancer Drug Screen. Data for the mlh1 rad18 strain (AID 175); conditions: S. cerevisiae mlh1 rad18 strain growth inhibition, stronger effect = higher value
Procedure, shortened: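 Test agents were incubated with a yeast strain of defined genotype (DNA damage repair defect). Inhibition of growth was derived by comparison with vehicle-exposed cultures.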

[15] = NCI Yeast Anticancer Drug Screen. Data for the rad18 strain (AID 177); conditions: S. cerevisiae rad18 mutant growth inhibition, stronger effect = higher value
Procedure, shortened: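 A genetically defined yeast mutant impaired in DNA damage repair was treated with test compounds, then its growth was measured against cultures receiving vehicle alone.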

[16] = at 5.0 µM (retest, dose inferred, filed as 0.5)
[17] = at 50.0 µM (retest, dose inferred, filed as 5.0)

Measured: growth inhibition

O=C(O)CN(CCNC(=O)OCC1c2ccccc2-c2ccccc21)CCNC(=O)OCC1c2ccccc2-c2ccccc21
inactive: [1]; at 1.2 µM -1% | [1]; at 3.7 µM -4% | [1]; at 11.0 µM 2% | [2]; at 1.2 µM 0% | [2]; at 3.7 µM 4% | [2]; at 11.0 µM 5% | [2]; at 33.0 µM 7% | [2]; at 100.0 µM 5% | [3]; at 1.2 µM -4% | [3]; at 3.7 µM -1% | [3]; at 11.0 µM 9% | [4]; at 1.2 µM -3% | [4]; at 3.7 µM -9% | [4]; [16] -21% | [4]; at 11.0 µM 11% | [4]; [17] 36% | [5]; at 1.2 µM -3% | [5]; at 3.7 µM -5% | [5]; [16] -10% | [5]; at 11.0 µM -3% | [5]; [17] -6% | [6]; at 1.2 µM 0% | [6]; at 3.7 µM 1% | [6]; at 11.0 µM 34% | [7]; [16] -1% | [7]; [17] -4% | [8]; at 1.2 µM -1% | [8]; at 3.7 µM 1% | [8]; at 11.0 µM 2% | [9]; [16] 3% | [9]; [17] 15% | [10]; at 1.2 µM -1% | [10]; at 3.7 µM 0% | [10]; [16] -16% | [10]; at 11.0 µM 1% | [10]; [17] -9% | [11]; at 1.2 µM -3% | [11]; at 3.7 µM -3% | [12]; at 1.2 µM -1% | [12]; at 3.7 µM -3% | [12]; at 11.0 µM 11% | [13]; at 1.2 µM 0% | [13]; at 3.7 µM -1% | [13]; at 11.0 µM 9% | [14]; [16] 3% | [14]; [17] 62% | [15]; at 1.2 µM -2% | [15]; at 3.7 µM -2% | [15]; at 11.0 µM 4%
active: [1]; at 33.0 µM 71% | [1]; at 100.0 µM 94% | [3]; at 33.0 µM 98% | [3]; at 100.0 µM 95% | [4]; at 33.0 µM 97% | [4]; at 50.0 µM 93.7% | [4]; at 100.0 µM 94% | [5]; at 33.0 µM 98% | [5]; at 50.0 µM 95.3% | [5]; at 100.0 µM 96% | [6]; at 33.0 µM 98% | [6]; at 100.0 µM 95% | [7]; at 50.0 µM 95.5% | [8]; at 33.0 µM 96% | [8]; at 100.0 µM 90% | [9]; at 50.0 µM 93.5% | [10]; at 33.0 µM 93% | [10]; at 50.0 µM 95% | [10]; at 100.0 µM 94% | [11]; at 11.0 µM 75% | [11]; at 33.0 µM 98% | [11]; at 100.0 µM 95% | [12]; at 33.0 µM 98% | [12]; at 100.0 µM 96% | [13]; at 33.0 µM 97% | [13]; at 100.0 µM 94% | [14]; at 50.0 µM 95.1% | [15]; at 33.0 µM 95% | [15]; at 100.0 µM 94%

Nc1ccc2ncc(Nc3ccc(Cl)c(Cl)c3)nc2c1
active: [1]; at 33.0 µM 95% | [1]; at 100.0 µM 96% | [3]; at 33.0 µM 96% | [3]; at 100.0 µM 97% | [4]; at 11.0 µM 70% | [4]; at 33.0 µM 96% | [4]; [17] 95% | [4]; at 50.0 µM 85% | [4]; at 100.0 µM 96% | [5]; at 33.0 µM 96% | [5]; [17] 98% | [5]; at 50.0 µM 86% | [5]; at 100.0 µM 97% | [6]; at 11.0 µM 73% | [6]; at 33.0 µM 97% | [6]; at 100.0 µM 96% | [7]; [17] 95% | [7]; at 50.0 µM 89% | [8]; at 33.0 µM 97% | [8]; at 100.0 µM 97% | [9]; [17] 95% | [9]; at 50.0 µM 73.7% | [10]; at 33.0 µM 96% | [10]; [17] 97% | [10]; at 50.0 µM 87.2% | [10]; at 100.0 µM 96% | [11]; at 33.0 µM 97% | [11]; at 100.0 µM 97% | [12]; at 11.0 µM 75% | [12]; at 33.0 µM 96% | [12]; at 100.0 µM 97% | [13]; at 11.0 µM 78% | [13]; at 33.0 µM 97% | [13]; at 100.0 µM 97% | [15]; at 33.0 µM 97% | [15]; at 100.0 µM 98%
inactive: [1]; at 1.2 µM -19% | [1]; at 3.7 µM 1% | [1]; at 11.0 µM 49% | [2]; at 1.2 µM -11% | [2]; at 3.7 µM -6% | [2]; at 11.0 µM 11% | [2]; at 33.0 µM 37% | [2]; at 100.0 µM 59% | [3]; at 1.2 µM -32% | [3]; at 3.7 µM -27% | [3]; at 11.0 µM 69% | [4]; at 1.2 µM 3% | [4]; at 3.7 µM 10% | [4]; [16] 1% | [5]; at 1.2 µM -6% | [5]; at 3.7 µM -16% | [5]; [16] 28% | [5]; at 11.0 µM 53% | [6]; at 1.2 µM -20% | [6]; at 3.7 µM -9% | [7]; [16] 12% | [8]; at 1.2 µM -17% | [8]; at 3.7 µM -6% | [8]; at 11.0 µM 69% | [9]; [16] 42% | [10]; at 1.2 µM -13% | [10]; at 3.7 µM -3% | [10]; [16] 44% | [10]; at 11.0 µM 54% | [11]; at 1.2 µM -15% | [11]; at 3.7 µM 0% | [11]; at 11.0 µM 57% | [12]; at 1.2 µM -4% | [12]; at 3.7 µM 4% | [13]; at 1.2 µM 0% | [13]; at 3.7 µM 17% | [15]; at 1.2 µM -13% | [15]; at 3.7 µM -9% | [15]; at 11.0 µM 11%
